The source of these data is PubChem BioAssay (NCATS).

Results filed as inconclusive are left out. Unmarked numbers belong to inactive results. Active and inactive are the calls of the source. Calls come from the whole dose curve; as a rule, active = well fitted curve in the direction sought with a large enough effect; inconclusive = small, poorly fitted or top-dose-only effect, or another doubt; inactive = no such curve, though single readings can be large; an effect the other way counts as inactive or inconclusive.

Experiment [1] concerns the target Furin (Homo sapiens) (UniProt P09958). As to the kind of experiment: Furin counterscreen qHTS for Zika virus inhibitors (AID 1347149).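 For activity change, negative = inhibition: purified recombinant full-length human furin enzyme at 5 nM; fluorescence gain from furin cutting a BOC-RVRR-AMC peptide substrate over 15 min; top concentration of the series differs between compounds; plate controls were no-inhibitor control for no effect and no-enzyme control for full effect.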 Note: nearly all actives have a fitted effect of over 70% in size. Note: potency is the fitted concentration of half-maximal effect. The procedure, abridged: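 Fluorogenic cleavage of BOC-RVRR-AMC (2 microM final, Km ~15 µM) was monitored (ex 340, em 450 nm) at 37C after 15 min RT preincubation of 5 nM furin with compounds in HEPES pH 7.0 buffer with CaCl2 and Triton X-100. Percent inhibition was fitted to a 4-parameter Hill curve.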
A general note: The purpose of a counterscreen is to sort out artefacts and off-target activity.

A short description of experiment [2]: Confirmatory screen GU Rhodamine qHTS for Zika virus inhibitors qHTS (AID 1347157).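 Note: plate controls were no-inhibitor wells for no effect and no-enzyme wells for full effect; nearly all actives have a fitted effect of over 70% in size.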 The procedure, abridged: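 Noncovalent NS2B hydrophilic domain/NS3 protease complex (25 nM final) in 10 mM Tris-HCl pH 8.0, 0.01% Tween 20, preincubated 15 min with compounds (up to 114 microM), then 1.5 microM Rhodamine110 substrate. Fluorescence change over 15 min fitted to 4-parameter Hill.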

A short description of experiment [3]: Tertiary RLuc qRT-PCR qHTS assay for Zika virus inhibitors (AID 1347169). Note: top concentration of the series differs between compounds; % is set by controls: 0 for no effect and ±100 for the full control effect; nearly all actives have a fitted effect of over 55% in size. The procedure, abridged:
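Orthogonal cell-based infection assay using recombinant ZIKV-RLuc (Cambodian) in Vero cells; compound added prior to virus at MOI 1-2. Incubation lasts 48-72 hrs at 37 degrees C before live-cell Renilla substrate is added and luminescence measured.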
On the technique in general: Quantitative PCR measures a nucleic acid by following its amplification.

In experiment [4] the target is Calcium and integrin-binding protein 1 (Homo sapiens) (UniProt Q99828). As to the kind of experiment: Primary qHTS for Identification of Calcium Integrin Binding Protein 1 (CIB1) Competitor (AID 1508620). Note: top concentration of the series differs between compounds; % is set by controls: 0 for no effect and ±100 for the full control effect. The procedure, abridged: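 Fluorescence polarization competition: GST-tagged CIB1 (1 uM final) preincubated with compound 15 min at room temperature, then FITC-labelled alphaIIb peptide (100 nM final) added. After 15 min at room temperature, polarization read at Ex 480/Em 540.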
Chain of Calcium and integrin-binding protein 1 (Homo sapiens) (Q99828 whole entry, looked up): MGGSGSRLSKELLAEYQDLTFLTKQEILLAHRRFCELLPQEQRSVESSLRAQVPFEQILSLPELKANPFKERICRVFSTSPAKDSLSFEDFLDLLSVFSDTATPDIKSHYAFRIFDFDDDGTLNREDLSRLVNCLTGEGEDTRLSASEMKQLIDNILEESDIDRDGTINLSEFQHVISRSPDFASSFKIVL
Background: Quantitative high-throughput screening tests each substance at several concentrations.

Experiment [5] is described as follows: ZIKV-mCherry secondary qHTS for Zika virus inhibitors (AID 1347158). Note: top concentration of the series differs between compounds. The procedure, abridged: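 Vero cells, 5,000/well, plated overnight at 37 °C, then compound added and infected with recombinant ZIKV-mCherry at MOI 1 for 48-72 h. PFA-fixed, Hoechst nuclear stain, high-content imaging; cells with mCherry intensity above 450 RFU scored infected, reported as percent infection.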

The subject of experiment [6] is Zika virus NS2B-NS3 protease (linked). As to the kind of experiment: 384 well plate NINDS AMC confirmatory qHTS for Zika virus inhibitors (AID 1347163).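 For activity change, negative = inhibition: linked protease at 5 30 or 60 nM final depending on run; fluorescence of AMC released from Ac-VKTGKR-AMC peptide cleaved by the protease; top concentration of the series differs between compounds; 0% = no-inhibitor control and -100% = no-enzyme control.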 Note: nearly all actives have a fitted effect of over 50% in size. Note: potency is the fitted concentration of half-maximal effect. The procedure, abridged:
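Linked protease 5/30/60 nM final; cpds up to 1 mM final, ~15 min preinc. Substrate Ac-VKTGKR-AMC 30 microM final. RT, dark, 25 min; FI ex 355/em 460; normalized to no-enzyme/no-inhibitor ctrls.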

In experiment [7] the test system is Zika virus NS2B-NS3 protease (linked construct). The experiment can be described thus: 384 well plate NINDS Rhodamine confirmatory qHTS for Zika virus inhibitors (AID 1347164). Note: potency is the fitted concentration of half-maximal effect; nearly all actives have a fitted effect of over 65% in size. The procedure, abridged:
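Compounds are incubated about 15 minutes with linked protease (5, 30 or 60 nM final). Rhodamine 110-tagged Ac-LKRR substrate (10 microM final) is added and fluorescence measured after 25 minutes.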

Experiment [8] concerns the target Rap guanine nucleotide exchange factor 3 (Homo sapiens) (UniProt O95398). As to the kind of experiment: Confirmatory qHTS for antagonist of cAMP-regulated guanine nucleotide exchange factor 3 (EPAC1) (AID 1645880).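 Note: plate controls were DMSO only for no effect and full effect of the ATA control for full effect; nearly all actives have a fitted effect of over 55% in size.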 The procedure, abridged: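 Nucleotide exchange uses 100 nM EPAC1, 250 nM RAP1B-BODIPY-GDP and 50 uM GDP, with compounds in a concentration-titration series. After 5 min at room temperature, fluorescence (480 nm ex/540 nm em) is read every 5 min for 30 min. Data are normalized to control ATA and DMSO.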

Experiment [9] has the same target. As to the kind of experiment: Confirmatory qHTS for agonist of cAMP-regulated guanine nucleotide exchange factor 3 (EPAC1) (AID 1645881).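 Note: EPAC1 catalysed release of BODIPY-GDP from Rap1B seen as fluorescence loss; 100% = effect of cAMP agonist control; nearly all actives have a fitted effect of over 75% in size.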
For experiment [10], the target named is Rap guanine nucleotide exchange factor 4 (Homo sapiens) (UniProt Q8WZA2). The experiment can be described thus: Confirmatory qHTS for agonist of cAMP-regulated guanine nucleotide exchange factor 4 (EPAC2) (AID 1645884).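 Note: nucleotide exchange releases bodipy-GDP from Rap1 and this lowers its fluorescence; % is set by controls: 0 for no effect and ±100 for the full control effect; nearly all actives have a fitted effect of over 65% in size.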
Chain of Rap guanine nucleotide exchange factor 4 (Homo sapiens) (Q8WZA2 whole entry, looked up): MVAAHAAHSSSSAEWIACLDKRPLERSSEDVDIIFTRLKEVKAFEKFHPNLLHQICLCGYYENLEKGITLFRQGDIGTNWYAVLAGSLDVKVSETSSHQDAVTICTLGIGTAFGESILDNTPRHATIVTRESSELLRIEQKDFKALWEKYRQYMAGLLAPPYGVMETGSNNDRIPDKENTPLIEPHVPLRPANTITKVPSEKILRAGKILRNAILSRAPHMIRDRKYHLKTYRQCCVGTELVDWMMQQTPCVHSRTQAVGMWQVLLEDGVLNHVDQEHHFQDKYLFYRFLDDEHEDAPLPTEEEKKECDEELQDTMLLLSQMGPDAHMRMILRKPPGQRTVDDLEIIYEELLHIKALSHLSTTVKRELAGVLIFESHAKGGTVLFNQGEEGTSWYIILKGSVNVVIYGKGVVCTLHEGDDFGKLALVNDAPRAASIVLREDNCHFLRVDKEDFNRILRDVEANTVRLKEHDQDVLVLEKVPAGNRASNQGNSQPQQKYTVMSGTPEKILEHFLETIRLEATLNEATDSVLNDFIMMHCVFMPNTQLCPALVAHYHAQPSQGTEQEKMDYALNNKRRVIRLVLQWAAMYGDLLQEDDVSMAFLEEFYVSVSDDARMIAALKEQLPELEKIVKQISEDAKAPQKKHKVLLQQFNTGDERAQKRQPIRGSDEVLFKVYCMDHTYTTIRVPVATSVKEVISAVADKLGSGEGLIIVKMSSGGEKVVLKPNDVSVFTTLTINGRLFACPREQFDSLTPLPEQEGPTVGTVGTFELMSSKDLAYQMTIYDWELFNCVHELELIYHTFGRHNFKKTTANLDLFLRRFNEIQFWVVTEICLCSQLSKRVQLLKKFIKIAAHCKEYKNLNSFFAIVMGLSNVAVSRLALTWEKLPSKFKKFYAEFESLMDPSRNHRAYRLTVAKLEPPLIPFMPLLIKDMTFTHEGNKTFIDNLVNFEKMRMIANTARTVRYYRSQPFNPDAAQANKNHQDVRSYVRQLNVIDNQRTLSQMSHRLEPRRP
Experiment [11] has the same target. The experiment can be described thus: Confirmatory qHTS for antagonist of cAMP-regulated guanine nucleotide exchange factor 4 (EPAC2) (AID 1645885). Note: % is set by controls: 0 for no effect and ±100 for the full control effect; nearly all actives have a fitted effect of over 25% in size.
Experiment [12] addresses Rap guanine nucleotide exchange factor 3 (Homo sapiens) (UniProt O95398). The experiment can be described thus: Counterscreen qHTS for antagonist of cAMP-regulated guanine nucleotide exchange factor 3 (EPAC1) (AID 1645888).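 Note: fluorescence loss as bound BODIPY-GDP is released from Rap1B; % of control where 0% means no effect.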 The procedure, abridged:
(§1)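 Rap1B–BODIPY-GDP (250 nM) with 50 uM GDP; compounds pin-transferred to 9.74 nM–152 uM final (activator) or from 7.32 nM upwards (inhibitor). Fluorescence Ex/Em 480/540 nm read at 5 and 30 min, then after adding cAMP or buffer, at room temperature.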

Experiment [13] has the same target. As to the kind of experiment: Counterscreen qHTS for agonist of cAMP-regulated guanine nucleotide exchange factor 3 (EPAC1) (AID 1645889). Note: % of control where 0% means no effect; nearly all actives have a fitted effect of over 40% in size. The procedure, abridged: as §1

Chain of Furin (Homo sapiens) (P09958 whole entry, looked up): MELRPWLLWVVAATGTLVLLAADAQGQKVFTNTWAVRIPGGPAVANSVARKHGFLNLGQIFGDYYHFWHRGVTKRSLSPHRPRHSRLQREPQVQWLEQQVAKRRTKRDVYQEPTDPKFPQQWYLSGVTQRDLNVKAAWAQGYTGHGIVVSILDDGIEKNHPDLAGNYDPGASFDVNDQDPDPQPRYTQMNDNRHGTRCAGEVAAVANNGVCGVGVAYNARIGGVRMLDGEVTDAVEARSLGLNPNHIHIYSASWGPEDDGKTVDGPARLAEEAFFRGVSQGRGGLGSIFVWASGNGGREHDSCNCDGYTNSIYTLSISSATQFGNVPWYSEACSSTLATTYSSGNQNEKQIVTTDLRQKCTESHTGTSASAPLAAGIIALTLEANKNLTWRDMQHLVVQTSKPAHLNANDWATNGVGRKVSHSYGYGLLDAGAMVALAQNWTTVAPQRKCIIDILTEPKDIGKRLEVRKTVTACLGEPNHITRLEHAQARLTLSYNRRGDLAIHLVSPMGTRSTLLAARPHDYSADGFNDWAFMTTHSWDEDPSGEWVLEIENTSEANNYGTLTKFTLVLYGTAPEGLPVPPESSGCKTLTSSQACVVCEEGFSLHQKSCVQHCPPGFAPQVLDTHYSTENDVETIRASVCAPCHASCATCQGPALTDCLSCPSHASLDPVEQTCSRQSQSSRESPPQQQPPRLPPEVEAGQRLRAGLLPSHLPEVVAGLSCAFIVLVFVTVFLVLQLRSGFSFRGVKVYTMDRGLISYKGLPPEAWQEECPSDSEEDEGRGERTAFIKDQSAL
Chain of Rap guanine nucleotide exchange factor 3 (Homo sapiens) (O95398 whole entry, looked up): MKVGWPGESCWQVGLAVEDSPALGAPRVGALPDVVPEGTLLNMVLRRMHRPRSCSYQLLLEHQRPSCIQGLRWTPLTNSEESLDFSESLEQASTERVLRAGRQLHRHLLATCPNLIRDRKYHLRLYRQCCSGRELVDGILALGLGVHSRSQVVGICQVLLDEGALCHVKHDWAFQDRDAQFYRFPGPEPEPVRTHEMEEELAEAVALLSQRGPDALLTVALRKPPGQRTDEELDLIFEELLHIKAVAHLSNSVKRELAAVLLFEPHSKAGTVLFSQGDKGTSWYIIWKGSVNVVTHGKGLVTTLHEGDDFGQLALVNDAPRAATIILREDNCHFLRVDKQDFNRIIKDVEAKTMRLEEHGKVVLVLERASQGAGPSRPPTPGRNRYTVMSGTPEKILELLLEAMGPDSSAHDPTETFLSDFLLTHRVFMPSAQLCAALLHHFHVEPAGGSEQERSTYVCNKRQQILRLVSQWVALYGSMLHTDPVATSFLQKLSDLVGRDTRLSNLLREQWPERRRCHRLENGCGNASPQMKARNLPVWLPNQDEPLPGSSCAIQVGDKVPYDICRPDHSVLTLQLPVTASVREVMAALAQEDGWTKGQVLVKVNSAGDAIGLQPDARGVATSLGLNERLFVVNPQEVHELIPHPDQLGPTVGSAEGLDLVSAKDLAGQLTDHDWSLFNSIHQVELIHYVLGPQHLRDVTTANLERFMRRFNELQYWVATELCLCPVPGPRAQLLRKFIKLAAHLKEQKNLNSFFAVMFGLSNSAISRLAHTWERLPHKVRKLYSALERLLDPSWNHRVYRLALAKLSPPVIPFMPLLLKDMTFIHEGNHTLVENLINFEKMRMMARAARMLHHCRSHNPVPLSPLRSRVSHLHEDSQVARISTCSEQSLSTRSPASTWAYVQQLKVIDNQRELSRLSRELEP

Consider `O=C(OCC#CCSc1nnc(-c2cccc3ccccc23)o1)c1ccc(F)c(F)c1`, for which the Potency in experiment [1] is 59.1 µM (active). Moreover, the Potency result in [2] and in experiment [3] was “inactive” throughout. In addition, the result in experiment [4] was inactive.
Turning to `COc1ccc(S(=O)(=O)c2c(O)c(C)cc(NS(=O)(=O)c3ccc(Cl)cc3)c2C(C)C)cc1`, the Potency entry in experiment [1], in [2] and in [3] was “inactive” each time.
In the case of `CCCCCCc1cc2cc(-c3cn4c(n3)sc3cc(OC)ccc34)c(=O)oc2cc1O`, the Potency result in [1], in [5], in experiment [6], in [3], in [8] and in experiment [13] was “inactive” in each case. Besides, the Potency in [7] is 35.5 µM (active). Also, the call in [9], in experiment [10] and in experiment [12] was inactive. Further, the activity change, negative = inhibition in [11] was -6.89% [at 12.7 µM].
In the case of `O=C(Nc1ccc(C(=O)OCc2cc(=O)n3c4c(sc3n2)CCCC4)cc1)c1ccc(Cl)cc1`, the Potency in [1] was 46.9 µM (active). Besides, the Potency result in experiment [2] and in [3] was “inactive” each time.
On to `Cc1cccc(C)c1-n1c(SCC(=O)Nc2ccc(C(=O)O)cc2)nnc1-c1cccc([S+](=O)([O-])N2CCCC2)c1`, for which the Potency entry in experiment [1], in [5] and in experiment [3] was “inactive” throughout. Further, the Potency in experiment [6] is 70.8 µM (active); in experiment [7], 89.1 µM (active).
